Assay outcomes (PubChem)
Most compounds without a hit are left out; they make up all but 5.4% or so of the library.
VP16 counter: counter-screen for ROR gamma inhibitors: Gal4-VP16 reporter; Drosophila S2 Gal4-VP16 UAS-luciferase, luminescence, 20 h; Potency, µM (highest dose often 53.6 µM), for inactives: at the top dose activity, negative = inhibition, usual class: inhibitors; 310,000 compounds, 3.5% hits;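 further: Gal4-VP16 expression switched on by copper sulfate through the metallothionein promoter; potency means the concentration at half of the fitted maximal effect; on the % scale 0 is the no-effect control and ±100 the full control effect; nearly all actives have a fitted effect of over 50% in size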
RORgamma inh: blocks mouse ROR gamma transcriptional activity | AID 2551 | Drosophila S2 Gal4-RORgamma UAS-luciferase reporter, 20 h | P51450 | Potency, µM (highest dose often 53.6 µM), for inactives: at the highest dose activity change, negative = inhibition, most hits filed as inhibitors | 310,000 compounds, 5.4% hits; further: potency means the concentration at half of the fitted maximal effect; on the % scale 0 is the no-effect control and ±100 the full control effect; nearly all actives have a fitted effect of over 60% in size
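Drosophila S2 cells stably expressing Gal4-DBD/mouse RORγ fusion under metallothionein promoter plus UAS-luciferase; compound 1 h, then 700 uM CuSO4 induction for 20 h at ambient temperature; inhibition read as reduced luminescence.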
CtBP-E1A inh: blocks the CtBP interaction with E1A | AlphaScreen GST-E1A/His-CtBP binding, 1536-well; hits give low values | activity change, % (test concentration not listed) | 340,000 compounds, 0.49% hits | AID 651724; in the data active means activity change below about -65%; inconclusive means mostly about -30% to -63%; further: on the % scale 0 is the no-effect control and ±100 the full control effect
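Protein mix (5X: 125 nM each GST-E1A, His-CtBP) was incubated with pinned compound 2 h at 37 deg C in dark, in 50 mM Tris pH 8.0 buffer with 300 mM NaCl. Glutathione donor and nickel acceptor beads followed; AlphaScreen signal read after 1 h.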
Six1-Eya2 inh: Six1/Eya2 interaction inhibition | AlphaScreen GST-Six1/His-Eya2 binding, biochemical; hits give low values | activity change, % (test concentration not listed) | 360,000 compounds, 0.56% hits | AID 651725; in the data active means activity change below about -65%; inconclusive means mostly about -30% to -63%; further: on the % scale 0 is the no-effect control and ±100 the full control effect
Target sequence (O00167 whole entry, looked up): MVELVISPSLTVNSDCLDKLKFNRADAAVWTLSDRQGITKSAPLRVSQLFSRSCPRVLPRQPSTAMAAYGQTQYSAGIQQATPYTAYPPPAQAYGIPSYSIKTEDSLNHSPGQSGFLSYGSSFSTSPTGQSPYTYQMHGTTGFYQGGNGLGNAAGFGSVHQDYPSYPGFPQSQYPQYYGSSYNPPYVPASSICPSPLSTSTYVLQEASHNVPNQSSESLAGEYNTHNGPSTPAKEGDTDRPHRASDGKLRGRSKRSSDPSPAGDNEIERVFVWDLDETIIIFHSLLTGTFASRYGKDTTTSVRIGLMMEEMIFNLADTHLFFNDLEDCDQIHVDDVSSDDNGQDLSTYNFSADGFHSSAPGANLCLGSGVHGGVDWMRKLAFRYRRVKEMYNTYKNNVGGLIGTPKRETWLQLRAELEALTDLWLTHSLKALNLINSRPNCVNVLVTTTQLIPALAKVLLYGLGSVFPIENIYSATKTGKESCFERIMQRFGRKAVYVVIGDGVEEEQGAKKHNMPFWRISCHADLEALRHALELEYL
Target sequence (Q15475 whole entry, looked up): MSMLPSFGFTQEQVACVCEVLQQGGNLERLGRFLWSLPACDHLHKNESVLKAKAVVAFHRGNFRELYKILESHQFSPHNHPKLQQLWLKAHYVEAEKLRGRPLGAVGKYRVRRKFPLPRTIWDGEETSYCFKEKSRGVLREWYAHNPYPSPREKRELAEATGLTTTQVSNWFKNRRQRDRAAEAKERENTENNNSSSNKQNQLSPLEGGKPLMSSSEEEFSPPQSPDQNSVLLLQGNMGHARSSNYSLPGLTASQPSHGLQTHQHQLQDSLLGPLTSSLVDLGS
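Six1/Eya2 binding was read as AlphaScreen signal after compounds were pinned into GST-Six1 plus His-tagged Eya2 (5X stock 250/500 nM) in pH 8.0 Tris/NaCl/TCEP buffer, beads added, then incubated 1 h, 37 C, dark.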
p53 reactivator: re-activators of mutant p53; H1299 p53-A138V BP100-luciferase reporter, luminescence, 24 h; Potency, µM (titrated, usually from 92.2 µM), without a hit: at the top dose activity change, positive = activation, hits mostly activators; 320,000 compounds, 0.063% hits; AID 504706; further: potency means the concentration at half of the fitted maximal effect; % of control where 0% means no effect; nearly all actives have a fitted effect of over 45% in size
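p53-null H1299 cells stably carrying temperature-sensitive p53-A138V and a BP100-luciferase reporter were pinned with compounds (4-point, 1:5 series) and held 24 hrs at 37 deg C. Luminescence was read 10 min after detection reagent.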
Starred values were filed as active, the others as inactive; ? = inconclusive; . = no result shown; [ ] = remark or other dose. Unless noted, the call rests on the fitted dose curve; in most records, active means well fitted curve in the direction sought with a large enough effect; inconclusive means small, poorly fitted or top-dose-only effect, or another doubt; inactive means no such curve, though single readings can be large; an effect the other way counts as inactive or inconclusive.

SMILES | VP16 counter | RORgamma inh | CtBP-E1A inh | Six1-Eya2 inh | p53 reactivator
CCOC(=O)c1c(NC(=S)NC(C)=O)sc(C)c1C | 11µM* | 7.9µM* | -6 | -10 | 10%
CCCOc1ccc(C(F)(F)F)cc1NC(=O)c1cc(C)on1 | . | . | -4 | 8 | -4%
C/C(=N\NC(=O)CSCc1ccc([N+](=O)[O-])cc1)c1ccccc1 | -26% | ? | -11 | -1 | 1%
Cc1ccc2cc(/C=N/NC(=O)c3ccccc3O)c(Cl)nc2c1 | ? | 2.8µM* | -12 | -12 | -5%
COc1ccc(C(=O)NC(=S)Nc2ccc(CN3CCOCC3)cc2)cc1Cl | ? | 13µM* | . | -25 | -2%
Cc1cc(C)c(CSc2ncc(-c3ccc([N+](=O)[O-])cc3)[nH]2)c(C)c1 | 7.1µM* | 10µM* | -22 | -20 | -9%
O=C(NNC(=S)Nc1ccccc1)c1cc(Br)ccc1Cl | -16% | 0.79µM* | -7 | -13 | 7%
CC[C@H]1OC(=O)[C@H](C)[C@@H](O[C@H]2C[C@@](C)(OC)[C@@H](O)[C@H](C)O2)C(C)[C@@H](O[C@@H]2O[C@H](C)C[C@H](N(C)C)[C@@H]2O)[C@](C)(OC)C[C@@H](C)C(=O)[C@H](C)[C@@H](O)[C@]1(C)O (stereo partly drawn) | 1% | 0% | . | . | .
CCOC(=O)N1N=C(CC)CC1(O)C(F)(F)F (stereo not drawn) | 3% | -43% | 7 | 0 | 3%
Cc1ccccc1CSc1nn2c(=O)c(C)nnc2s1 | 12% | -10% | -2 | 10 | 11%
COCc1c(C(=O)N/N=C(/C)c2ccc(OCc3ccccc3)cc2)nnn1-c1nonc1N | -7% | 17% | 1 | 4 | ?
COC(=O)c1ccc(NC(=O)CSc2nn3c(=O)c(C)nnc3s2)cc1 | -1% | -19% | -93* | -67* | -2%
Cc1ccccc1CS(=O)(=O)Cc1ccc(C(=O)NC2CCCCC2)o1 | 5% | -3% | -20 | -7 | -6%
CN(C)CCn1c2ccccc2c2nc3ccc([N+](=O)[O-])cc3cc21 | 11µM* | 7.9µM* | -2 | -3 | -2%
Cc1cccc(NC(=S)NC(=O)/C=C/c2ccco2)c1 | ? | 4.5µM* | -17 | -17 | 9%
CCN=C1S/C(=C/c2ccc(-c3ccc(F)cc3)o2)C(=O)N1CC | -9% | -23% | 23 | 15 | 2%
CC1CCCN(CCC(=O)c2ccc(Br)cc2)C1 (stereo not drawn) | 20µM* | ? | 0 | 5 | -23%
O=C(CCNC(=O)c1ccco1)NC(Cc1c[nH]c2ccccc12)C(=O)O (stereo not drawn) | . | . | . | 10 | -1%
C=CCNC(=S)NNC(=O)COc1ccc2cc(Br)ccc2c1 | ? | 3.2µM* | -19 | -3 | 10%
c1ccc2sc(Sc3ncnc4sccc34)nc2c1 | ? | 10µM* | 6 | -4 | ?
CCC(C)(C)C1CCc2nc3ccccc3c(C(=O)OC(C)C(=O)Nc3c(C)n(C)n(-c4ccccc4)c3=O)c2C1 (stereo not drawn) | -8% | 21% | 4 | 3 | -2%
COC(=O)c1ccc(NC(=S)NC2CC2)cc1 | 27% | ? | . | 3 | 0%
CCN(CC)c1ccc(/C=N\N2CCN(Cc3ccc(C)cc3)CC2)cc1 | -3% | -4% | ? | -66* | -3%
CCOC(=O)c1ccc(NC(=O)c2nc[nH]c2C(=O)N(CC)CC)cc1 | ? | 11µM* | . | 6 | -4%
Cc1ccc(C)c(NC(=S)N/N=C2/CCCCc3ccccc32)c1 | 6.3µM* | 1.6µM* | -14 | ? | 1%
SMILES | VP16 counter | RORgamma inh | CtBP-E1A inh | Six1-Eya2 inh | p53 reactivator
O=C(Nc1nccs1)c1ccc(COc2ccc(Cl)cc2)o1 | -29% | 13µM* | -10 | -7 | .
CC(C)NC(=O)C(C)Oc1ccc(S(=O)(=O)NCc2ccc3c(c2)OCO3)cc1 (stereo not drawn) | 0% | 20% | 5 | 1 | .
CC1CCC2(CC1)C(Nc1cccc(Cl)c1)=NC(=S)N2CC#N (stereo not drawn) | 3.2µM* | 3.5µM* | 1 | -10 | ?
COc1ccc(NC(=O)Nc2nc3c(s2)CCCC3)cc1 | 1% | ? | 0 | -15 | ?
CC(CCc1ccccc1)NC(=O)C(=O)NCc1ccccc1 (stereo not drawn) | -6% | 4% | -5 | 15 | -1%
Cc1cc(C)cc(NC(=S)N(CCN2CCCCC2)Cc2ccco2)c1 | 0%[10 µM] | 10µM* | -4 | -9 | 7%
CCOc1ccc(-c2n[nH]c(C)c2Oc2ccccc2OC)c(O)c1 | 2.5µM* | 2.2µM* | -2 | -9 | 4%
Cc1ccc(-n2c(-c3cc(C)n(C)n3)n[nH]c2=S)cc1 | -2% | 11µM* | 2 | 4 | -2%
